Assay outcomes: PubChem, National Center for Advancing Translational Sciences (NCATS)
DT40 TDP1 no CPT: qHTS for Inhibitors of human tyrosyl-DNA phosphodiesterase 1 (TDP1): qHTS in cells in absence of CPT | DT40 Tdp1-/- hTDP1 cells, no CPT, ATP luminescence, 48 h | Potency, µM (titrated, usually from 46.2 µM), actives largely listed as inhibitors | hit rate 15% among 420,000; further: nearly all actives have a fitted effect of over 55% in size
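Chicken DT40 Tdp1-/- cells complemented with human TDP1, screened without camptothecin (DMSO vehicle only), 400 cells/well. Compounds pin-transferred, cells incubated at 37 °C for at least 48 hr. Growth read as ATP-dependent luminescence (CellTiter-Glo, 30 min at RT).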
RORgamma inh: qHTS for inhibitors of ROR gamma transcriptional activity; Nuclear receptor ROR-gamma (Mus musculus), P51450; Drosophila S2 Gal4-RORgamma UAS-luciferase reporter, 20 h; Potency, µM (highest dose often 53.6 µM), most hits filed as inhibitors; hit rate 5.4% among 310,000; further: nearly all actives have a fitted effect of over 60% in size
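Schneider cells (Drosophila), stable Gal4 DBD–ROR gamma + UAS-luc; 1 hr cmpd preincubation; Cu2+ induction 700 uM final; 20 hr ambient; luminescence.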
Gal4-VP16 FLuc: VP16 counterscreen qHTS for inhibitors of ROR gamma transcriptional activity. Drosophila S2 Gal4-VP16 UAS-luciferase, luminescence, 20 h. Potency, µM (series often up to 53.6 µM), hits mostly inhibitors. hit rate 3.5% among 310,000;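 further: Gal4-VP16 expression switched on by copper sulfate through the metallothionein promoter; nearly all actives have a fitted effect of over 50% in size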
ELG1 DNA repair: qHTS screen for small molecules that inhibit ELG1-dependent DNA repair in human embryonic kidney (HEK293T) cells expressing luciferase-tagged ELG1; HEK293T ELG1-luciferase reporter, luminescence, 16 h; DNA damage induced by 5-fluorouridine; Potency, µM (top dose mostly 46.1 µM), actives largely listed as inhibitors; hit rate 2.3% among 330,000; AID 504467, 2011; further: nearly all actives have a fitted effect of over 55% in size
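In this reporter screen, reduction of luminescence relative to DMSO vehicle indicated activity. Compounds and 5-fluorouridine were added together to 2,000 cells per well, incubated for 16 hr at 37 °C, then developed with ONE-Glo.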
TDP1 cell CPT: qHTS for Inhibitors of human tyrosyl-DNA phosphodiesterase 1 (TDP1): qHTS in cells in presence of CPT. chicken DT40 Tdp1-/-;hTDP1 cells + 20 nM CPT, ATP luminescence, 48 h. Potency, µM (titrated, usually from 46.2 µM), usual class: inhibitors. hit rate 12% among 420,000. AID 686979, 2013; further: nearly all actives have a fitted effect of over 55% in size
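Cell growth measured by CellTiter-Glo luminescence after a minimum 48 h, 37 C compound exposure with 20 nM CPT in Tdp1-knockout DT40 cells stably expressing hTDP1, seeded 400/well; qHTS titration format.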
12-LOX inh: Primary qHTS assay for inhibitors of human arachidonate 12S-lipoxygenase (ALOX12): Round 2. Polyunsaturated fatty acid lipoxygenase ALOX12 (Homo sapiens), P18054. purified 12hLO, xylenol orange hydroperoxide absorbance. Potency, µM (doses to about 108 µM), usual class: inhibitors. hit rate 1.1% among 580,000. AID 1671190, 2021
Target sequence (P18054 whole entry, looked up): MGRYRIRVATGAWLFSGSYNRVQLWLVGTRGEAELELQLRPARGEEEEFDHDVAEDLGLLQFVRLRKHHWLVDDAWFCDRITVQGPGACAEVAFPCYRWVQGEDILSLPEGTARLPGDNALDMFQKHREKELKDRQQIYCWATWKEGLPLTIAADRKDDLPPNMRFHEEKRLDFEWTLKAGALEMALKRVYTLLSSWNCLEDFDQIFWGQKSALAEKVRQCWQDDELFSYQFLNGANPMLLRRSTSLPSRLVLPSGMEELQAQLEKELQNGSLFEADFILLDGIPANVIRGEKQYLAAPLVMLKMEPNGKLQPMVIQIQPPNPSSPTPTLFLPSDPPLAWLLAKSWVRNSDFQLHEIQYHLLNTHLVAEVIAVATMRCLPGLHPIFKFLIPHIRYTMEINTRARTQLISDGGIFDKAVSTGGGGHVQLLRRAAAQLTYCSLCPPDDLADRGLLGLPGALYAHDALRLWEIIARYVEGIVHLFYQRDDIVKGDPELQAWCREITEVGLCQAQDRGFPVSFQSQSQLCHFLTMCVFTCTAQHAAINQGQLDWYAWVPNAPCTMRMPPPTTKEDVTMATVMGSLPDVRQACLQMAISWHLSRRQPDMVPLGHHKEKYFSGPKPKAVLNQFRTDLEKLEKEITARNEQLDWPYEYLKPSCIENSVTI
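Hydroperoxide product was detected by ferrous iron/xylenol orange as the 573 to 405 nm absorbance ratio. Arachidonic acid at 40 uM (final) was turned over for 30 min at room temperature by 150 nM human 12hLO, pH 7.0 Hepes buffer, after 15 min compound preincubation.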
Hits are given with their value. Sampled rows, rich in hits. Any-hit rate of the full collection: about 15%. The call rests on the fitted dose curve; in most records, active means well fitted curve in the direction sought with a large enough effect; inconclusive means small, poorly fitted or top-dose-only effect, or another doubt; inactive means no such curve, though single readings can be large; an effect the other way counts as inactive or inconclusive.

For Cc1ccc(S(=O)(=O)N2CCCCC2CCNC(=O)C(=O)NCc2cccnc2)cc1 (centres undefined) the results were DT40 TDP1 no CPT 18µM, ELG1 DNA repair inactive, TDP1 cell CPT 21µM and 12-LOX inh inactive.
COc1ccc(-c2ocnc2C(=O)Nc2ccc3c(c2)OCCO3)cc1 was read as 12-LOX inh inactive.
CC(Nc1ccc([N+](=O)[O-])cn1)c1ccc(C(F)(F)F)cc1 (centres undefined) was read as 12-LOX inh inactive.
Screening Cc1ccsc1CN(C(=O)c1oc2ccc(F)cc2c1C)C1CCS(=O)(=O)C1 (centres undefined) returned DT40 TDP1 no CPT 7.3µM, TDP1 cell CPT 12µM and 12-LOX inh inactive.
Screening COc1ccc(C(C)(O)c2nc(-c3cncnc3)cs2)cc1 (centres undefined) returned DT40 TDP1 no CPT inactive, TDP1 cell CPT inactive and 12-LOX inh inactive.
Screening COC(=O)c1cc(C(=O)OCCCC(=O)c2ccc(F)cc2)cc([N+](=O)[O-])c1 returned 12-LOX inh inactive.
`OC1(c2ccc(Cl)c(C(F)(F)F)c2)CCN(CCCC(c2ccc(F)cc2)c2ccc(F)cc2)CC1` gave DT40 TDP1 no CPT 3µM, RORgamma inh 13µM, Gal4-VP16 FLuc 10µM, TDP1 cell CPT 2.7µM and 12-LOX inh inconclusive.
O=C(NCCN1CCCCC1)c1ccc(Cn2c(SCc3ccccc3)nc3ccncc32)cc1 was read as 12-LOX inh inactive.
CCC(=O)NC(=S)Nc1ccc(Cl)cn1 was read as DT40 TDP1 no CPT inactive, RORgamma inh 2.8µM, Gal4-VP16 FLuc inconclusive, ELG1 DNA repair inactive, TDP1 cell CPT inactive and 12-LOX inh inactive.
For Clc1cccc(-c2nc3ccc(Cl)cn3c2Cc2ccccc2)c1 the results were DT40 TDP1 no CPT 16.4µM, TDP1 cell CPT inconclusive and 12-LOX inh inactive.
`Cc1ccccc1NC(=O)Nc1ccc2c(c1)N(C(=O)c1ccccc1)CC2` gave 12-LOX inh inactive.
Screening COc1cccc(/C=C/c2onc(C)c2S(=O)(=O)N2CCC(C(=O)NC3CCCCCC3)CC2)c1 returned DT40 TDP1 no CPT inactive, RORgamma inh inactive, Gal4-VP16 FLuc inactive, ELG1 DNA repair inconclusive, TDP1 cell CPT inactive and 12-LOX inh inactive.
For Fc1ccc2c(c1)C1OCCCC1C(c1ccccc1)N2 (centres undefined) the results were DT40 TDP1 no CPT 18µM, RORgamma inh inactive, Gal4-VP16 FLuc inactive, ELG1 DNA repair inactive, TDP1 cell CPT inconclusive and 12-LOX inh inactive.
COc1ccc(OC)c(NC(=O)Nc2cc(-c3nc4ccccc4o3)ccc2OC)c1 was read as 12-LOX inh inactive.
For COc1ccc(C(=O)NCC(c2cccnc2)N2CCN(c3ccc(F)cc3)CC2)cc1 (centres undefined) the results were DT40 TDP1 no CPT 10.3µM, TDP1 cell CPT 14.6µM and 12-LOX inh inactive.
`COc1cc(C(=O)Nc2ccc3sc(NC(C)=O)nc3c2)cc(OC)c1OC` gave 12-LOX inh inactive.
`Cc1ccccc1C(=O)Nc1ccccc1N1CCCCC1` gave DT40 TDP1 no CPT 16.4µM, RORgamma inh inconclusive, Gal4-VP16 FLuc inactive, ELG1 DNA repair inactive, TDP1 cell CPT inconclusive and 12-LOX inh inactive.
CCc1nc2cc(N3CCCC(C(=O)NC4CCCC4)C3)cnc2nc1CC (centres undefined) was read as 12-LOX inh inactive.
Screening COc1ccc(OC)c(Nc2nc(C)nc3c2oc2ccccc23)c1 returned DT40 TDP1 no CPT 21µM, RORgamma inh inactive, Gal4-VP16 FLuc inactive, ELG1 DNA repair inconclusive, TDP1 cell CPT 23µM and 12-LOX inh inactive.
C[C@H]1[C@@H]2[C@@H](O)C([C@H](C)C(=O)N3CCc4ccccc4C3)CC[C@@]2(C)CC[C@@H]1NC(=O)c1cnccn1 (some centres undefined) was read as 12-LOX inh inactive.
Screening COc1ccc(Cc2nc3ccc(C(=O)N4CCCCC4CO)cc3o2)cc1OC (centres undefined) returned DT40 TDP1 no CPT 21µM, TDP1 cell CPT inconclusive and 12-LOX inh inactive.
Screening COc1cc(OC)c(/C=C/c2cc3c4ccccc4ccc3[n+](C)c2)c(OC)c1 returned DT40 TDP1 no CPT inconclusive and TDP1 cell CPT inactive.
C[C@H]1CN([C@@H](C)CO)S(=O)(=O)c2ccc(Br)cc2O[C@H]1CN(C)S(=O)(=O)c1ccccc1 was read as DT40 TDP1 no CPT 16µM, TDP1 cell CPT 16µM and 12-LOX inh inactive.
For C=CCNc1nc2c(c(=O)n(C)c(=O)n2C)n1CCCCCC the results were DT40 TDP1 no CPT 1.6µM, RORgamma inh inconclusive, Gal4-VP16 FLuc 5µM, ELG1 DNA repair inactive, TDP1 cell CPT 3.3µM and 12-LOX inh inactive.
For CC(=O)N(c1ccccc1C)C1CCCC1 the results were DT40 TDP1 no CPT inconclusive, RORgamma inh inactive, Gal4-VP16 FLuc inactive, ELG1 DNA repair inactive, TDP1 cell CPT inactive and 12-LOX inh inactive.
`O=C(COC(=O)/C=C/c1ccccc1)NC1CCCCCC1` gave DT40 TDP1 no CPT inactive, ELG1 DNA repair inactive, TDP1 cell CPT inactive and 12-LOX inh inactive.
Screening Cc1cc(C)cc(N(C(=O)c2ccc(Br)o2)C2C=CS(=O)(=O)C2)c1 (centres undefined) returned DT40 TDP1 no CPT inconclusive, RORgamma inh inactive, Gal4-VP16 FLuc inactive, ELG1 DNA repair inactive, TDP1 cell CPT inactive and 12-LOX inh inactive.
COc1ccc(CN(C)CC(=O)Nc2ccccc2C(F)(F)F)c(OC)c1 was read as DT40 TDP1 no CPT inactive, RORgamma inh inactive, Gal4-VP16 FLuc inactive, ELG1 DNA repair inactive, TDP1 cell CPT inactive and 12-LOX inh inactive.
COc1cc(Nc2nc3ccccc3nc2NS(=O)(=O)c2ccc([N+](=O)[O-])cc2)cc(OC)c1OC was read as DT40 TDP1 no CPT inconclusive, RORgamma inh 4.5µM, Gal4-VP16 FLuc 5µM, ELG1 DNA repair 16µM, TDP1 cell CPT 10µM and 12-LOX inh inactive.
COC(=O)c1cc(OC)c(OC)cc1NC(=O)c1ccco1 was read as DT40 TDP1 no CPT inconclusive, RORgamma inh inactive, Gal4-VP16 FLuc inactive, ELG1 DNA repair 23.1µM, TDP1 cell CPT inconclusive and 12-LOX inh inactive.
`COc1ccc(CC(=O)NC2CCN(c3cc(C)cc(C)c3)C2=O)c(Cl)c1` (centres undefined) gave 12-LOX inh inactive.
For CCOc1ccc(CNCCc2ccc(S(N)(=O)=O)cc2)cc1 the results were DT40 TDP1 no CPT inconclusive, RORgamma inh inactive, Gal4-VP16 FLuc inactive, ELG1 DNA repair inactive, TDP1 cell CPT inconclusive and 12-LOX inh inactive.
